High-throughput results: PubChem BioAssay, several laboratories
Compounds with a hit are over-represented: about 3.7% of the library has one in this group of screens.
tim23-1 inh: tim23-1 yeast growth inhibition; S. cerevisiae tim23-1 growth, BacTiter-Glo luminescence, 24 h; inhibition, % at 20 µM; 330,000 tested, 1.3% active; AID 463212;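 active means growth inhibition of the mutant yeast at or above 50%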;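 further: temperature-sensitive mutant grown at 25 °C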
V-ATPase pH: regulators of yeast V-ATPase proton transport; 350,000 tested, 0.37% active; response, % at 10 µM; AID 504577; S. cerevisiae, pHLuorin cytosolic pH fluorescence; in the data active means response mostly above about 7.3%, no sharp cut-off; inactive means mostly below about 5.4%; further: actives read high
PfHsp90 set2: inhibits growth of yeast expressing Plasmodium falciparum Hsp90; S. cerevisiae expressing PfHsp90, BacTiter-Glo ATP, 48 h; yeast lacking PDR1 and PDR3 efflux regulators; inhibition, % at 9.4 µM; 310,000 tested, 0.32% active; AID 504621;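 active means every replicate shows inhibition above about 80%, whatever the replicate mean, limit read from the data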
tim10-1 inh: growth inhibitors of tim10-1 mutant yeast; S. cerevisiae tim10-1 ts strain growth, BacTiter-Glo, 24 h; inhibition, % at 20 µM; 330,000 tested, 2.2% active;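 active means inhibition of at least 40%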;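 further: mutant grown at 25 °C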
TIM10 inh: growth inhibitors of TIM10 yeast strain. S. cerevisiae TIM10 strain growth, BacTiter-Glo luminescence, 24 h. inhibition, % at 10 µM. 330,000 tested, 1.4% active. AID 463195;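 active means inhibition of 40% or more at the single tested concentration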;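 further: wild-type TIM10 isogenic control strain grown at permissive 25 °C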
tim10-1 confirm: confirmation of tim10-1 mutant yeast growth inhibitors; shares compounds with tim10-1 inh; S. cerevisiae tim10-1 ts strain growth, BacTiter-Glo, 24 h; inhibition, % at 20 µM; 7,400 tested, 56% active; AID 463213;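 active means inhibition of yeast growth at or above a set limit in either of two repeat tests at 20 µM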;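 further: tim10-1 mutant grown at permissive 25 °C to find synthetic lethal compounds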
A number is an active result; – = inactive; · = no result given.

SMILES	tim23-1 inh	V-ATPase pH	PfHsp90 set2	tim10-1 inh	TIM10 inh	tim10-1 confirm
O=C(NCc1ccc2c(c1)OCO2)c1cc2n(n1)C(C(F)(F)F)CC(c1ccc3c(c1)OCO3)N2 (stereo unspecified)	–	–	–	–	–	·
O=C(Nc1ccccc1N1CCOCC1)c1cc(-c2ccncc2)nc2ccccc12	–	–	–	–	–	·
CC(C)Oc1ccccc1C1Nc2ccccc2C(=O)N1c1ccc2c(c1)OCCO2 (stereo unspecified)	–	–	–	45.7	–	–
O=C(O)C1C2C=CC(C3CC23)C1C(=O)NCCc1ccccc1 (stereo unspecified)	–	–	–	–	–	·
CC(C)CC1Nc2ncnc(N3CCCCC3)c2N(Cc2ccc(Br)cc2)C1=O (stereo unspecified)	–	–	–	41	–	32
CCOc1ccc(CN(C)C(=O)CNC(=O)c2ccc3ccccc3c2)cc1OC	–	–	–	–	–	·
CCOc1ccc(NC(=S)N2CCC(NC(=O)c3ccco3)CC2)cc1	–	–	–	–	–	·
CC(=O)NC(=S)Nc1ccccc1N1CCCCC1	–	–	–	43	–	–
FC(F)(F)c1ccc(NC(=S)NC2CCCCC2)cc1	–	–	–	43	–	38
COc1ccc2[nH]c(=O)cc(C(=O)O)c2c1	–	–	–	–	–	·
O=C(Nc1nnc(-c2ccco2)s1)C1CCCCC1	–	–	–	–	–	·
C=C(C)C(=O)NNc1ccccc1	–	–	–	41	–	37
Nc1ccccc1C#Cc1ccc([N+](=O)[O-])cc1	–	–	–	–	–	·
O=C(CC(O)c1ccncc1)c1ccccc1O (stereo unspecified)	·	–	–	·	·	·
COc1ccc(C(=O)NCCCNC(=O)c2cnccn2)cc1Br	–	–	–	–	–	·
O=C(CCCn1ncn2c(cc3occc32)c1=O)NCc1cccc(Cl)c1	–	–	–	–	–	·
CSc1nc(N)nc(-c2cccs2)c1C#N	–	–	–	48	–	36
COc1ccccc1CNC(=O)CN(C)Cc1ccc(SC)cc1	–	–	–	–	–	·
Cc1ccc2nc(-c3cccs3)oc(=O)c2c1	–	–	·	–	–	·
O=C(CN1CCN(S(=O)(=O)c2ccc(F)cc2)CC1)Nc1ccc(Cl)c(C(F)(F)F)c1	–	–	–	44	–	39
C[C@H](CO)N1C[C@H](C)[C@@H](CN(C)C(=O)NC2CCCCC2)Oc2c(NC(=O)c3ccncc3)cccc2C1=O	–	–	–	–	–	·
CC(=O)c1ccc2c(c1)c(C#N)c1ccccc1[n+]2[O-]	–	–	–	68	–	51
Cc1coc(C)c1C(=O)CC1(O)C(=O)N(CCc2ccccc2)c2ccccc21 (stereo unspecified)	–	–	·	43.9	–	33.5
CCCc1c(C(=O)N/N=C/c2ccc3c(c2)OCO3)nnn1-c1nonc1N	·	–	·	·	·	·
N#CCc1nn2c(-c3ccccc3)ccnc2c1C#N	–	–	–	43	–	–
SMILES	tim23-1 inh	V-ATPase pH	PfHsp90 set2	tim10-1 inh	TIM10 inh	tim10-1 confirm
CC(C)(C)c1ccc(C(=O)c2cn[nH]c2-c2ccccc2O)cc1	–	–	–	45	–	35
S=C(NCCCN1CCOCC1)N1CCN(c2nc(-c3ccc(Cl)cc3)cs2)CC1	–	–	–	–	–	·
CC(C)(C)n1nnnc1C(c1ccccc1F)N(Cc1ccco1)CC1CCCO1 (stereo unspecified)	–	–	–	41	–	–
O=c1cc(C(F)(F)F)nc(SCc2cccc3ccccc23)[nH]1	–	–	–	40	–	–
Cc1nn(Cc2noc(C(=O)NCc3ccc4c(c3)OCO4)n2)c(C)c1Br	–	–	–	–	–	·
Cn1c(N/N=C/c2cc3ccccc3nc2Cl)nc2ccccc21	–	–	–	42	–	33
CCn1c(-c2cc(-c3cccc(OC)c3)nc3ccccc23)n[nH]c1=S	–	–	·	43	–	–
N#CCCN1CCCc2cc(N=Nc3ccc(C(F)(F)F)cc3)ccc21	–	–	–	41.2	–	34.1
O=C(Nc1ccc(N2CCOCC2)c(Cl)c1)c1ccc([N+](=O)[O-])o1	·	–	–	·	·	·
CC(NC(=O)c1cc(S(=O)(=O)N2CCOCC2)ccc1N1CCCC1)c1ccc(Cl)c(Cl)c1 (stereo unspecified)	–	–	·	–	–	·
CCN(CC)C(=O)[C@H]1CC(CC(=O)NCCC2=CCCCC2)C(=O)N2CCc3c([nH]c4ccccc34)[C@]12C (stereo partly specified)	–	–	–	–	–	·
Cc1cc(=O)[nH]c(SCC(=O)Nc2ccccc2[N+](=O)[O-])n1	–	–	–	–	–	·
O=C(N/N=C/c1ccc(F)cc1)c1cc(-c2ccccn2)nc2ccccc12	–	–	–	–	–	·
Oc1ccc2oc3c(c2c1/C=N/n1cnnc1)CCCC3	–	–	–	–	–	·
O=C(Nc1nnc(CCc2ccccc2)s1)c1ccco1	–	–	–	–	–	·
O=C(O)COc1ccccc1/C=N/NC(=O)c1cccc(S(=O)(=O)N2CCOCC2)c1	–	–	–	–	–	·
COCCN(C(=O)CCC(=O)Nc1cc(C)on1)C(C(=O)NC1CCCC1)c1ccccc1C (stereo unspecified)	–	–	–	–	–	·
CCSc1nnc(NC(=O)CN2C(=O)N(C)C3(CCCCC3)C2=O)s1	–	–	–	97	–	–
CCCCNC(=O)CSc1nnc(-c2cccc(S(=O)(=O)N3CCOCC3)c2)o1	–	–	–	–	–	·
O=C(COc1ccc(Cl)cc1Cl)N/N=C/c1ccc[nH]1	–	–	–	44	–	–
CCn1nc(NC(=O)c2ccccc2)c2cc3cccc(C)c3nc21	–	–	–	46	–	32
COc1ccc(-c2oc3ccc(N4CCOCC4)cc3c2C#CC2(O)CCCCC2)cc1	–	–	–	41	–	–
O=C(NC(=S)Nc1ncc(Br)cc1Br)c1cncc(Br)c1	–	–	–	40	–	–
CCOC(=O)/C=C/C(=O)OCC(=O)Nc1ccc(C)cc1	–	–	–	41	–	37
CSC1=NC2(C[C@H]2c2ccccc2)C(=O)N1C (stereo partly specified)	–	–	–	–	–	·
Cc1cc(C)cc(N=C2NC(=O)/C(=C/c3cccs3)S2)c1	–	–	–	–	–	·
C/C(N)=C(/C#N)C(=O)CSc1cc(Cl)ccc1Cl	–	–	–	–	–	·
COc1ccc(/C=N/NC(=O)c2nc(-c3ccccc3)cc(-c3ccccc3)n2)cc1	–	–	–	–	–	·
CC(C)(C)c1ccc(COn2c(=O)c(-c3ccco3)[n+]([O-])c3ccccc32)cc1	–	–	–	50	–	–
CC1(C)c2[nH]c3ccccc3c2C[C@@H]2C(=O)N(Cc3ccc(F)cc3)C(=O)N21	–	–	·	45	–	–
